Assay results: PubChem BioAssay
Results filed as inconclusive are left out. The source made the active and inactive calls.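 Rule for the calls, unless noted: active = GFP response, as percent of the DMSO control, above the screen-wide mean plus 3 SD, about 139; inconclusive = no response measured because the compound's own fluorescence interfered; inactive = the rest.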

Key:
[1] = yeast TOR pathway RPL19A-GFP modulators, primary screen, cell-based, S. cerevisiae, multiplex flow cytometry (AID 1862; in the data active = percent of DMSO control GFP below about 86%;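 note: lower values mimic rapamycin by blocking the RPL19A rise seen in DMSO cells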); details: S. cerevisiae RPL19A-GFP strain, flow cytometry fluorescence, 3 h; at 10 µM; stronger effect = lower value
[2] = modulators of MEP2-GFP levels in yeast, primary screen, S. cerevisiae, multiplex flow cytometry (AID 1867);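 note: median GFP channel fluorescence of barcode-gated MEP2-GFP cells measured by flow cytometry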; details: S. cerevisiae MEP2-GFP strain, 3 h, at 10 µM, stronger effect = higher value, 100% means same as DMSO wells
[3] = modulators of CIT2-GFP expression in yeast, primary screen, S. cerevisiae, GFP fusion, multiplex flow cytometry (AID 1870;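 active = percent response above a set limit, the screen-wide mean plus 3 SD, cut at about 130% in these data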;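 note: barcoded CIT2-GFP strain pooled with four other GFP strains with rapamycin as positive control; median GFP fluorescence per well over plate mean of DMSO wells so 100% = DMSO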); details: 3 h, at 10 µM, stronger effect = higher value
[4] = modulators of LAP4-GFP expression in yeast, primary screen, S. cerevisiae, multiplex flow cytometry (AID 1873;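 active = GFP signal, as percent of the solvent control, above the screen mean plus 3 SD, about 149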); details: 3 h, at 10 µM, stronger effect = higher value
[5] = modulators of AGP1-GFP expression in yeast TOR pathway, primary screen, cell-based, multiplex flow cytometry, S. cerevisiae (AID 1887;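 active = GFP signal above the screen-wide mean plus 3 SD, that is over about 124.5% of the solvent control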;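 note: AGP1-GFP fusion strain of S. cerevisiae within a five-strain barcoded multiplex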); details: 3 h, at 10 µM, stronger effect = higher value
[6] = inhibitors of CD8+ T cell-vesicle binding, pilot screen, LFA-1/ICAM-1 modulator project, MLPCN validation set, flow cytometry (AID 2523;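 active = response below a set limit, under 55% cells CD8-positive and vesicle-bound, and CD8 cells' 90th-percentile brightness under 279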;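 for vesicle binding response: mean PE anti-B7-1 fluorescence of CD8+ cells relative to row control; 100% = QL9-loaded vesicles with DMSO vehicle in the same plate row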); details: 2C mouse CD8+ T cells, at 7 µM, stronger effect = lower value; double positive events: measured here: CD8+/vesicle+ event percentage
[7] = molecular target: Integrin beta-1 (Homo sapiens) + Integrin alpha-4 (Homo sapiens) (UniProt P13612+P05556); test: inhibition of HUTS-21 binding to VLA-4, pilot screen, VLA-4 allosteric modulator project, U937 cells, HUTS-21 mAb, flow cytometry, validation set (AID 2674;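 active = inhibition above 50%, about 3 SD of the validation set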;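 note: antibody binding induced by the VLA-4 ligand LDV present at three times its Kd; 0% = LDV ligand with antibody and no compound and 100% = antibody without LDV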); details: HUTS-21 LIBS mAb binding, at 6.7 µM, stronger effect = higher value, binding induced by LDV ligand
Chain of Integrin beta-1 (Homo sapiens) + Integrin alpha-4 (Homo sapiens) (P05556 whole entry, looked up): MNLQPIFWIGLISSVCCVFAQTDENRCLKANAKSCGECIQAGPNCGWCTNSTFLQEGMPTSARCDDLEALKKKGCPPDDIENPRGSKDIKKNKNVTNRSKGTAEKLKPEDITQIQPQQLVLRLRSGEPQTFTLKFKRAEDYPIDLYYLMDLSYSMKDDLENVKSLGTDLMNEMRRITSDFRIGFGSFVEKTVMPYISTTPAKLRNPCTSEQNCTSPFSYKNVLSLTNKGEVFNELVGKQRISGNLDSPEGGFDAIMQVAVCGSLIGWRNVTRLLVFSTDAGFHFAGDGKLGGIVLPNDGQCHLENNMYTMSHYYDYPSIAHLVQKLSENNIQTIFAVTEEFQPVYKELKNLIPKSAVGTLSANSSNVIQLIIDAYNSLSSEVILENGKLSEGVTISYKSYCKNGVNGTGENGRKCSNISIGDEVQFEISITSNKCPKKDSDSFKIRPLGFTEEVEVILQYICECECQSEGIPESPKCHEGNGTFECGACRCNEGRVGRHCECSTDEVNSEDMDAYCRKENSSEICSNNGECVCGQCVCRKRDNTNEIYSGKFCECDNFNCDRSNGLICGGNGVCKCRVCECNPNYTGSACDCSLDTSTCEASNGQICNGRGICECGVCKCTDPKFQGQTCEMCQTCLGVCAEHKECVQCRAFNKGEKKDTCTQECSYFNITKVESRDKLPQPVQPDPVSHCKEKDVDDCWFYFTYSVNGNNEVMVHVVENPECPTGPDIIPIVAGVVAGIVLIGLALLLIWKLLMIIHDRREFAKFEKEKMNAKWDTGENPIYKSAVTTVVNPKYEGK
Chain of Integrin beta-1 (Homo sapiens) + Integrin alpha-4 (Homo sapiens) (P13612 whole entry, looked up): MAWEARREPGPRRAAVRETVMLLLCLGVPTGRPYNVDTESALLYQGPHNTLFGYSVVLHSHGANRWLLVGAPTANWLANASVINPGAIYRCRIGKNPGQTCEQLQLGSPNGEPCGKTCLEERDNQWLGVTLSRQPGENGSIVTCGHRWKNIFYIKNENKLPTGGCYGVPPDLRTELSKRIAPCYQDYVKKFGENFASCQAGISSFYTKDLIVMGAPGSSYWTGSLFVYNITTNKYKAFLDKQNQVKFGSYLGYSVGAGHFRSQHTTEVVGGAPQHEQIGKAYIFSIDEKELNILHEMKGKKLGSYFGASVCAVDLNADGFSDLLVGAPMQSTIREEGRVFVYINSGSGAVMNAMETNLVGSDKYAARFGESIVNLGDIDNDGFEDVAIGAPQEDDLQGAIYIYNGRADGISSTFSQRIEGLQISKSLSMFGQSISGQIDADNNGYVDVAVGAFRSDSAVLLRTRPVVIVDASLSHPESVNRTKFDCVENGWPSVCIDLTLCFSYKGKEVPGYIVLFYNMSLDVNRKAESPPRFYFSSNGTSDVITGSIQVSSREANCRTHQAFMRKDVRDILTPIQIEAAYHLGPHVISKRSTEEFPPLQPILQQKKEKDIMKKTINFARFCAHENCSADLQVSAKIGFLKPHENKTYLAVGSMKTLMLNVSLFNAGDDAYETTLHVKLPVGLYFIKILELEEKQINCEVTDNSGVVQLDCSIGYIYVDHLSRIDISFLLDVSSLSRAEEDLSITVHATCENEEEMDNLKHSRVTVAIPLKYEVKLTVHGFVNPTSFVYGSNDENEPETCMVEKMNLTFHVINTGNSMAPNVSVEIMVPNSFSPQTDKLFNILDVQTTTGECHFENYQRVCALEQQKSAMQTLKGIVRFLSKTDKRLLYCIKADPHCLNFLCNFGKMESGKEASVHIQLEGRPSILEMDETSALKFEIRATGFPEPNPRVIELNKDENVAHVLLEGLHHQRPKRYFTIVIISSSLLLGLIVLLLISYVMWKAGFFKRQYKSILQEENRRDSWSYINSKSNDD

[8] = superoxide lowering in aged yeast cells, pilot screen, validation compound set (AID 2706;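 active = superoxide response below 65% of plate, a cut near 3 SD across the whole screen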;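 note: yeast exposed to compound for one week at 30 degrees C before staining; 100% = mean of all compound wells on the same plate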); details: S. cerevisiae aging, superoxide DHE fluorescence; at 10 µM; stronger effect = lower value
[9] = molecular target: Beta-adrenergic receptor kinase 1 (Homo sapiens) (UniProt P25098); test: GRK2 binders displacing RNA aptamer, biochemical, validation, human GRK2, bead flow cytometry (AID 488806;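 active = aptamer binding inhibition above 30%, about 3 SD of noise from non-fluorescent compounds; inactive = inhibition at or below 30%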); details: bead-bound GRK2, FAM-aptamer displacement, at 10 µM, stronger effect = higher value
Chain of Beta-adrenergic receptor kinase 1 (Homo sapiens) (P25098 whole entry, looked up): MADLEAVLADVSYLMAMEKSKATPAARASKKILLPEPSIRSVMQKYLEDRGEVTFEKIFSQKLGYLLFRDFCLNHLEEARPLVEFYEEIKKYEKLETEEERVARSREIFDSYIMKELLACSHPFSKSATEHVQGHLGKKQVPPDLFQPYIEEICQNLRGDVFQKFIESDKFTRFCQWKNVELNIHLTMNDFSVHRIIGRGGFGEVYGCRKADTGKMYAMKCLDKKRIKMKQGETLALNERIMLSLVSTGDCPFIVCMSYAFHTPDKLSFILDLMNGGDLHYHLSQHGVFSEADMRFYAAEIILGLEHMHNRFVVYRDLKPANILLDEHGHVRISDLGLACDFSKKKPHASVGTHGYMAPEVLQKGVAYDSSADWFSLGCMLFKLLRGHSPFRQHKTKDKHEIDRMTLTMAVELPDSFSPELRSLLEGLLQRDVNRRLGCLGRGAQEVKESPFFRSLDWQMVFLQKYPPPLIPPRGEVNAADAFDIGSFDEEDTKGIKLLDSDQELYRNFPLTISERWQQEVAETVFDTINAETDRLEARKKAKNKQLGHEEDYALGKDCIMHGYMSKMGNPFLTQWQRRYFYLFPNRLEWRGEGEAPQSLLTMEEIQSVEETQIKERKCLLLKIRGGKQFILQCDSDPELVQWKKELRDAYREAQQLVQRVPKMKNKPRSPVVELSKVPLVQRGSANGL

[10] = molecular target: Beta-2 adrenergic receptor (Homo sapiens) (UniProt P07550); test: beta2AR agonists driving receptor internalization, pilot screen, cell-based, FAP fluorogen, flow cytometry, validation set (AID 504459;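 active = percent response above 42, roughly 3 SD of non-fluorescent test compounds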;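 note: agonist-driven loss of surface beta2AR via internalization measured by FAP dye flow cytometry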); details: Am2.2-beta2AR cells, FAP surface receptor flow cytometry; at 10 µM; stronger effect = higher value
Chain of Beta-2 adrenergic receptor (Homo sapiens) (P07550 whole entry, looked up): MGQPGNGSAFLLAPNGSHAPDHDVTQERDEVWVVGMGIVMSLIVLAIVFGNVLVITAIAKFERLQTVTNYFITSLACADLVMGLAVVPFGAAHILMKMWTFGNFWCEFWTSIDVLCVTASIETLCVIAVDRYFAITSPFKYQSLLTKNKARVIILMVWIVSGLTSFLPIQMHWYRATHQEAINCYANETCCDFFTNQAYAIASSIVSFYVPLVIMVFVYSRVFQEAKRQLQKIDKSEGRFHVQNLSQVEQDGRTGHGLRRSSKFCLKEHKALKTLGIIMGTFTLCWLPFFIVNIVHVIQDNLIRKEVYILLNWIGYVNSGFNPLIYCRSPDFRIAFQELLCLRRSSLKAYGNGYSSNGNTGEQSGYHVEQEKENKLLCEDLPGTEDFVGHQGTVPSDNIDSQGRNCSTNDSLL

[11] = molecular target: AP-2 complex subunit beta (Homo sapiens) (UniProt P63010); test: inhibitors of arrestin peptide binding to AP2, pilot screen, biochemical, validation set, GST-AP2 beads, flow cytometry (AID 504541;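 active = inhibition above 54%, about 3 SD of non-fluorescent compounds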;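 note: AP2 carries R879A mutation and is captured from E. coli lysate; bead-bound FITC arrestin peptide fluorescence measuring arrestin peptide binding to AP2; 0% = DMSO wells and 100% = excess unlabeled arrestin peptide control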); details: FITC arrestin peptide, at 10 µM, stronger effect = higher value, AP2 beta2 appendage fragment, R879A mutant
Chain of AP-2 complex subunit beta (Homo sapiens) (P63010 whole entry, looked up, the tested form may be a part, one chain of several): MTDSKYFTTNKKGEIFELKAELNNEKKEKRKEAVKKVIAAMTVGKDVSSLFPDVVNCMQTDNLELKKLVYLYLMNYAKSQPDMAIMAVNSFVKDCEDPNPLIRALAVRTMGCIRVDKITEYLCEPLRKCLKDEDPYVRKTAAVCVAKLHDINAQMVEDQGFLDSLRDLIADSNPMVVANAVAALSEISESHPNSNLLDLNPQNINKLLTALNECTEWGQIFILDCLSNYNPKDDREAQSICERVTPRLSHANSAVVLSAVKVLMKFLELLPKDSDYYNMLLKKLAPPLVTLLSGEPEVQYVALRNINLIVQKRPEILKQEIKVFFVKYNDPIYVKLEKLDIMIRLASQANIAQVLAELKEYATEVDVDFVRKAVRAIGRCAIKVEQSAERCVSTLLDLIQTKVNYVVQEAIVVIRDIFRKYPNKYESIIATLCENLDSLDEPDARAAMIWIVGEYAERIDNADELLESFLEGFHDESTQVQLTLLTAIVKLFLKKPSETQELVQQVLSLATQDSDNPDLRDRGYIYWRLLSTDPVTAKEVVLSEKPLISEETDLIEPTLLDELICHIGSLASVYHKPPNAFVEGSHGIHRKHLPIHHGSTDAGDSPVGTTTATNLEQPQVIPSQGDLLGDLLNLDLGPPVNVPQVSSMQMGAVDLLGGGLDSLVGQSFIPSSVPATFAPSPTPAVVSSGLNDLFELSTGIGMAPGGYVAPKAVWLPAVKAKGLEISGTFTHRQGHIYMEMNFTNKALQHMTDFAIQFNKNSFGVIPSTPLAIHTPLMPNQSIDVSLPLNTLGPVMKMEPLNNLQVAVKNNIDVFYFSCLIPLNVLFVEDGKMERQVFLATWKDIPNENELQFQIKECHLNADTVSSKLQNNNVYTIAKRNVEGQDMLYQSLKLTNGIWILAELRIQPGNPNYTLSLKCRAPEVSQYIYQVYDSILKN

[12] = yeast V-ATPase proton transport modulators, S. cerevisiae, pHLuorin, HTS validation (AID 504600; in the data active = response above about 15%;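 note: plate controls were DMSO for no effect and reference compound for full effect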); details: S. cerevisiae pHLuorin cytosolic pH, at 10 µM, stronger effect = higher value
[13] = system: anti-desmoglein-3 scFv antibody binding to human DSG3; test: inhibitors of anti-DSG3 scFv binding to DSG3, pilot screen, biochemical, validation compound set, bead-based, flow cytometry (AID 588368;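 active = binding below the plate cutoff, the plate median minus 3 SD, with a reading above zero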;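 note: signal is the median channel fluorescence of bead-bound GFP antibody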); details: Protein G beads, DSG3-Fc, scFv-GFP binding, at 10 µM, stronger effect = lower value
[14] = inhibitors of fungal efflux pumps CDR1, CDR2, MDR1, pilot screen, validation compound set, multiplex, phenotypic (AID 588506;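 active = efflux inhibition above 0.42, the validation set average plus 4 SD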;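 note: Nile Red retained in cells so higher fluorescence means more efflux inhibition; 0 = negative control wells and 1 = enniatin B 25 µM full block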); details: S. cerevisiae pump-expressing triplex, Nile Red efflux flow cytometry; at 10 µM; stronger effect = higher value; the pumps come from Candida albicans
[15] = molecular target: ATP-binding cassette sub-family B member 6 (Homo sapiens) (UniProt Q9NP58); test: ABCB6 transporter inhibitors, pilot screen, K562-ABCB6 cells, flow cytometry, validation set (AID 588550;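 active = inhibition above the screen-wide mean plus 3 SD, about 51%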;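 note: 0% = DMSO wells and 100% = benzethonium chloride 70 µM positive control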); details: K562-ABCB6 porphyrin accumulation, 1 h, at 10 µM, stronger effect = higher value
Chain of ATP-binding cassette sub-family B member 6 (Homo sapiens) (Q9NP58 whole entry, looked up): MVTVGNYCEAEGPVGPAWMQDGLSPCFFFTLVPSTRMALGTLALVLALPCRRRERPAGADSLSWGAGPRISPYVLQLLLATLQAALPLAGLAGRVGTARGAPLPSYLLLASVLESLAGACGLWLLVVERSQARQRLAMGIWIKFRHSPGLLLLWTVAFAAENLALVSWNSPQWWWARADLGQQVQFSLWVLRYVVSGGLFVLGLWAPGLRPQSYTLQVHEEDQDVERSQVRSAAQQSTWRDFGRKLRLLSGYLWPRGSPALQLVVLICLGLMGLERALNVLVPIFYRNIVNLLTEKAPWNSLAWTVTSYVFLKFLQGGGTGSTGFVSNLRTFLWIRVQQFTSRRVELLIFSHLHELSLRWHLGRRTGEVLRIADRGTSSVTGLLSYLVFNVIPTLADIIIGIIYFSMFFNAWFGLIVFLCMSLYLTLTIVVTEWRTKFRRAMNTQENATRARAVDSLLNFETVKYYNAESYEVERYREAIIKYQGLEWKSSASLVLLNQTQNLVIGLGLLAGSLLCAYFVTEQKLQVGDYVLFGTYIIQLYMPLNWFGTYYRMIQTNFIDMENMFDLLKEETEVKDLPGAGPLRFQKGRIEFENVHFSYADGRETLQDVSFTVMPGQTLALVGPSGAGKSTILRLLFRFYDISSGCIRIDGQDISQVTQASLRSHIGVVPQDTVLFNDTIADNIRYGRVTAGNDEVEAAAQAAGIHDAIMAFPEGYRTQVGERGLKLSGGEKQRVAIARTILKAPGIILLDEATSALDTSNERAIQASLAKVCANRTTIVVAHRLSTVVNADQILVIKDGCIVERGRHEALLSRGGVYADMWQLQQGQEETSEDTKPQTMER

[16] = promoters of myeloid differentiation in arrested cells, primary screen, cell-based, GFP/MAC1 double positive, flow cytometry, validation set (AID 588685;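 active = differentiation response of at least 50%, scaled between solvent and reference control, from cells with both markers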;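 note: compound exposure lasts four days before antibody staining and flow analysis; 0% = DMSO wells and 100% = 5 µM fulvestrant positive control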); details: ER-HoxA9 marrow cells, stronger effect = higher value, normalized: vehicle 0, fulvestrant 100

Nc1ccc(S(=O)(=O)NC(=O)c2ccccc2)cc1
57.6%: double positive events [6]
inactive: percent of DMSO control GFP [1] 100% | GFP response vs DMSO [2] 103% | percent response of DMSO control [3] 96.6% | GFP response vs DMSO [4] 99.9% | GFP response, % of DMSO [5] 100% | vesicle binding response [6] 30.6% | inhibition [7] -6.68% | superoxide response (% of plate) [8] 110% | aptamer binding inhibition [9] 1% | response [10] -5.78% | inhibition [11] -15.4% | response [12] 5.4% | binding (% of control) [13] 99.3% | efflux inhibition (fraction of control) [14] -0.07 | inhibition [15] 11% | differentiation response [16] 1.22%

Cc1ccc(Nc2ncccc2C(=O)O)cc1C
inactive: percent of DMSO control GFP [1] 90.6% | GFP response vs DMSO [2] 123% | percent response of DMSO control [3] 103% | GFP response vs DMSO [4] 80.3% | GFP response, % of DMSO [5] 94.7% | vesicle binding response [6] 264% | inhibition [7] 8.4% | superoxide response (% of plate) [8] 114% | aptamer binding inhibition [9] 2% | response [10] 0.08% | inhibition [11] -7.34% | response [12] -0.86% | binding (% of control) [13] 105% | efflux inhibition (fraction of control) [14] -0.31 | inhibition [15] 15% | differentiation response [16] 6.55%
64.4%: double positive events [6]

Cc1ccc(C(=O)Nc2ccccc2C(=O)NC(C(=O)O)C(C)C)cc1 (centres undefined)
inactive: percent of DMSO control GFP [1] 96.7% | GFP response vs DMSO [2] 109% | percent response of DMSO control [3] 89.1% | GFP response vs DMSO [4] 115% | GFP response, % of DMSO [5] 101% | vesicle binding response [6] 175% | inhibition [7] -19.5% | superoxide response (% of plate) [8] 116% | aptamer binding inhibition [9] 3% | response [10] -2.49% | inhibition [11] 10.5% | response [12] 0.12% | binding (% of control) [13] 99.1% | efflux inhibition (fraction of control) [14] -0.06 | inhibition [15] 3% | differentiation response [16] -13.6%
57.3%: double positive events [6]

CCn1c(SCC(=O)c2ccccc2)nc2ccccc2c1=O
inactive: percent of DMSO control GFP [1] 103% | GFP response vs DMSO [2] 108% | percent response of DMSO control [3] 99.7% | GFP response vs DMSO [4] 115% | GFP response, % of DMSO [5] 104% | vesicle binding response [6] 176% | inhibition [7] -18.5% | superoxide response (% of plate) [8] 110% | aptamer binding inhibition [9] -1% | response [10] 0.7% | inhibition [11] 9.92% | response [12] -1.15% | binding (% of control) [13] 99.6% | inhibition [15] 9% | differentiation response [16] -14.8%
active: efflux inhibition (fraction of control) [14] 0.53
60.3%: double positive events [6]

Cc1ccc(C(=O)COC(=O)c2cnccn2)cc1[N+](=O)[O-]
inactive: percent of DMSO control GFP [1] 99.1% | GFP response vs DMSO [2] 99.6% | percent response of DMSO control [3] 110% | GFP response vs DMSO [4] 82% | GFP response, % of DMSO [5] 82.5% | vesicle binding response [6] 226% | inhibition [7] -18.2% | superoxide response (% of plate) [8] 97.6% | aptamer binding inhibition [9] 4% | response [10] -3.42% | inhibition [11] -6.78% | response [12] -1.08% | binding (% of control) [13] 103% | efflux inhibition (fraction of control) [14] 0.01 | inhibition [15] 12% | differentiation response [16] -21.6%
58.1%: double positive events [6]

COC(=O)CCC(=O)CN
inactive: percent of DMSO control GFP [1] 102% | GFP response vs DMSO [2] 106% | percent response of DMSO control [3] 110% | GFP response vs DMSO [4] 118% | GFP response, % of DMSO [5] 113% | vesicle binding response [6] 148% | inhibition [7] -5.11% | superoxide response (% of plate) [8] 94% | aptamer binding inhibition [9] -3% | response [10] 1.35% | inhibition [11] 7.22% | response [12] -6.15% | binding (% of control) [13] 102% | efflux inhibition (fraction of control) [14] -0.11 | inhibition [15] 5% | differentiation response [16] 7.13%
62.2%: double positive events [6]

CC(=O)OC[C@H]1O[C@@H](Sc2cccc3cccnc23)[C@H](OC(C)=O)[C@@H](OC(C)=O)[C@H]1OC(C)=O
inactive: percent of DMSO control GFP [1] 98.9% | GFP response vs DMSO [2] 99.6% | percent response of DMSO control [3] 99% | GFP response vs DMSO [4] 117% | GFP response, % of DMSO [5] 94.6% | vesicle binding response [6] 187% | inhibition [7] -5.38% | superoxide response (% of plate) [8] 105% | aptamer binding inhibition [9] 4% | response [10] -27.5% | inhibition [11] -0.13% | response [12] 0.07% | binding (% of control) [13] 104% | efflux inhibition (fraction of control) [14] 0.04 | inhibition [15] -2% | differentiation response [16] -5.97%
62.5%: double positive events [6]
